Experimental findings from PubChem BioAssay (NCATS) are described below.

Inconclusive results are not listed. Values without a mark were called inactive. Calls of active or inactive are those of the source. Calls follow the shape of the dose curve; as a rule, active = well fitted cell-killing curve with a large enough effect; inconclusive = small, poorly fitted or top-dose-only effect, or effect the other way; inactive = no such curve, though single readings can be large or run the other way.

Test [1] in a line: Quantitative High-Throughput drug screen in 47 multiple myeloma cell lines against the NCATS MIPE library collection: MM1S_ATCC cell viability assay (AID 1918980). Also: nearly all actives have a fitted effect of over 45% in size. The procedure, abridged: (§1)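 ATP-based luminescence (CellTiter-Glo, 5 min RT incubation) quantified surviving cells following two days' treatment with MIPE 4.0 agents at 37 °C, 5% CO2.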
A short description of test [2]: Quantitative High-Throughput drug screen in 47 multiple myeloma cell lines against the NCATS MIPE library collection: MM1R_ATCC cell viability assay (AID 1918981). Also: nearly all actives have a fitted effect of over 35% in size. The gist of the method:
as §1

Test [3] is described as follows: Quantitative High-Throughput drug screen in 47 multiple myeloma cell lines against the NCATS MIPE library collection: LP1_DSMZ cell viability assay (AID 1918982). Also: nearly all actives have a fitted effect of over 35% in size. The procedure, abridged:
as §1

A short description of test [4]: Quantitative High-Throughput drug screen in 47 multiple myeloma cell lines against the NCATS MIPE library collection: KMS28PE_JCRB cell viability assay (AID 1918983). Also: nearly all actives have a fitted effect of over 35% in size. The procedure, abridged: as §1
A short description of test [5]: Quantitative High-Throughput drug screen in 47 multiple myeloma cell lines against the NCATS MIPE library collection: KMS34_JCRB cell viability assay (AID 1918985). Also: nearly all actives have a fitted effect of over 40% in size. The gist of the method:
as §1

Test [6] can be described thus: Quantitative High-Throughput drug screen in 47 multiple myeloma cell lines against the NCATS MIPE library collection: OCIMY5_PLB cell viability assay (AID 1918988). Also: nearly all actives have a fitted effect of over 65% in size. The procedure, abridged:
as §1

Test [7] can be described thus: Quantitative High-Throughput drug screen in 47 multiple myeloma cell lines against the NCATS MIPE library collection: L363_DSMZ cell viability assay (AID 1918984). Also: nearly all actives have a fitted effect of over 40% in size. The procedure, abridged:
as §1

Test [8] in a line: Quantitative High-Throughput drug screen in 47 multiple myeloma cell lines against the NCATS MIPE library collection: OCIMY7_PLB cell viability assay (AID 1918987). Also: nearly all actives have a fitted effect of over 65% in size. Conditions: OCI-MY7 myeloma viability, CellTiter-Glo ATP, 48 h; viability (% of DMSO): at 45.8 µM (top of the series). The procedure, abridged: as §1
Test [9] is described as follows: Quantitative High-Throughput drug screen in 47 multiple myeloma cell lines against the NCATS MIPE library collection: OPM1_PLB cell viability assay (AID 1918989). Also: nearly all actives have a fitted effect of over 40% in size. The procedure, abridged: as §1
Test [10] in a line: Quantitative High-Throughput drug screen in 47 multiple myeloma cell lines against the NCATS MIPE library collection: SKMM1_PLB cell viability assay (AID 1919863). Also: nearly all actives have a fitted effect of over 35% in size. Conditions: SKMM1 myeloma viability, CellTiter-Glo ATP, 48 h; viability: hits give low values. The procedure, abridged: as §1
Potency is read from the fitted curve at half-maximal effect.

For the compound `CS(=O)(=O)N1CCc2c(-c3cnc(N)nc3)nc(N3CCOCC3)nc21`, the Potency in [1] is 0.235 µM (active); in test [2] it was 0.209 µM (active); in test [3], 0.0332 µM (active); in test [4], 0.118 µM (active); in test [5], 0.833 µM (active); in test [6] it was 0.332 µM (active).
For `C=C1C(=O)O[C@H]2[C@@H]1CCC(C)=CCC[C@@]1(C)O[C@@H]21`, the Potency in [1] was 5.9 µM (active); in test [2], 3.72 µM (active); in test [3] it was 5.9 µM (active); in test [4] it was 7.43 µM (active); in test [7] it was 9.35 µM (active); in test [5], 2.09 µM (active). The Potency in test [8] was 0.526 µM (active); in test [9] it was 4.69 µM (active); in [10], 16.6 µM (active).
On to `C=C(C)[C@@H]1CC[C@]2(C(=O)O)CC[C@]3(C)[C@H](CC[C@@H]4[C@@]5(C)CC[C@H](O)C(C)(C)[C@@H]5CC[C@]43C)[C@@H]12`, for which the Potency entry in test [1], in [2], in test [3], in test [7], in [5] and in test [9] was “inactive” each time. The Potency is 3.72 µM (active) in [4], 5.9 µM (active) in test [6] and 0.935 µM (active) in test [10].
As to `C[C@@H]1CC[C@@]2(OC1)OC1CC3C4CC=C5CC(O)CCC5(C)C4CCC3(C)C1[C@@H]2C` (stereo partly specified), the Potency entry in [1], in test [2], in test [3], in test [4], in test [7] and in [5] was “inactive” in each case. The Potency result in test [8] and in test [9] was “inactive” each time. Further, in [10], the viability is 155%.
As to `Oc1ccc(-c2ccc(-c3cc(Nc4cccc(CNC5CC5)c4)n[nH]3)cc2)c(O)c1`, the Potency in [1] is 1.66 µM (active); in test [2], 2.35 µM (active); in [3], 2.64 µM (active); in [4], 5.26 µM (active); in test [7], 0.148 µM (active); in [5], 4.18 µM (active). Also, the Potency in [8] was 4.69 µM (active); in [9], 1.05 µM (active); in test [10] it was 5.26 µM (active).
Turning to `c1cncc(CN2CCC(n3ncc4c(N5CCOCC5)nc(-c5ccc6[nH]ccc6c5)nc43)CC2)c1`, the Potency was 5.9 µM (active) in [1]; 5.9 µM (active) in test [2]; 5.9 µM (active) in [3]; 6.62 µM (active) in [4]; 5.9 µM (active) in [5]; 9.35 µM (active) in test [8]. The Potency in test [6] was 13.2 µM (active); in test [9], 2.64 µM (active); in [10], 23.5 µM (active).
With `Cc1cnn(C)c1C(=O)Nc1cc(Nc2ccc3c(C=Cc4ccccn4)n[nH]c3c2)ccc1F`, the Potency is 20.9 µM (active) in test [1]; 26.4 µM (active) in test [2]; 20.9 µM (active) in test [3]; 29.6 µM (active) in test [4]; 4.69 µM (active) in test [7]; 4.69 µM (active) in test [9]. Further, the Potency in [10] was 20.9 µM (active).
Take `OCCNC1CCCc2c1[nH]c1ccc(-c3ccccc3)cc21` (stereo unspecified): the Potency in test [1] was 20.9 µM (active); in [2], 20.9 µM (active); in test [3], 23.5 µM (active); in test [4], 23.5 µM (active); in test [7] it was 9.35 µM (active); in [8] it was 20.9 µM (active). Besides, the Potency in test [6] is 18.7 µM (active); in test [9], 8.33 µM (active); in [10] it was 26.4 µM (active).
For `Cc1ccc2nc(NCCN)c3ncc(C)n3c2c1`, the Potency in test [1] is 1.66 µM (active); in [2], 3.32 µM (active); in [3], 2.64 µM (active); in test [4] it was 4.18 µM (active); in test [5] it was 8.33 µM (active); in test [8] it was 6.62 µM (active). The Potency in test [9] was 13.2 µM (active); in [10], 4.69 µM (active).
`O=C(C=CC#Cc1cccc(NS(=O)(=O)c2ccccc2)c1)NO`: the Potency is 1.87 µM (active) in [1]; 1.48 µM (active) in test [2]; 0.935 µM (active) in test [3]; 0.935 µM (active) in test [5]; 0.372 µM (active) in test [8]; 1.18 µM (active) in test [6]. Also, the Potency in test [9] and in test [10] was 2.35 µM (active) throughout.
Turning to `CC[C@@]1([C@@H]2O[C@@H]([C@H]3O[C@@](O)(CO)[C@H](C)C[C@H]3C)C[C@H]2C)CC[C@H]([C@]2(C)CC[C@]3(C[C@H](O)[C@@H](C)[C@@H]([C@@H](C)[C@@H](OC)[C@H](C)C(=O)O)O3)O2)O1`, the Potency is 0.182 µM (active) in [1]; 0.229 µM (active) in test [2]; 0.0645 µM (active) in [3]; 0.724 µM (active) in test [5]; 0.229 µM (active) in test [8]; 0.102 µM (active) in test [6]. Moreover, the values for the Potency in test [9] and in test [10] were 0.162 µM (active) and 0.323 µM (active), respectively.
As for `CC(C=CC1=C(C)CCCC1(C)C)=CC=CC(C)=CC(=O)Nc1ccc(O)cc1`, the Potency is 48.1 µM (active) in [1]; 17.1 µM (active) in [2]; 17.1 µM (active) in test [3]; 17.1 µM (active) in [5]; 4.29 µM (active) in [8]; 3.4 µM (active) in test [9]. Further, in [10], the Potency was 19.1 µM (active).
On to `CC(C=CC=C(C)C=CC1=C(C)CCCC1(C)C)=CC=CC=C(C)C=CC=C(C)C=CC1=C(C)CCCC1(C)C`, for which the Potency in [1] was 5.9 µM (active); in test [2], 16.6 µM (active); in test [7] it was 16.6 µM (active); in test [8], 2.09 µM (active). The Potency entry in test [3] and in test [9] was “inactive” throughout. Moreover, the viability in [10] is 107%.
Take `Cc1nc(NC(=O)N2CCC[C@@H]2C(N)=O)sc1-c1ccnc(C(C)(C)C(F)(F)F)c1`: the Potency in [1] is 3.32 µM (active); in test [2] it was 1.66 µM (active); in test [3], 1.48 µM (active); in test [4], 0.296 µM (active); in test [5], 1.87 µM (active); in [6], 0.935 µM (active). Moreover, the Potency in test [9] was 2.96 µM (active); in [10], 6.62 µM (active).
As for `O=C(O)CCCCCC(=O)NN=C1CCCC1`, the Potency result in test [1], in test [2], in test [3] and in test [4] was “inactive” in each case. For the same compound, the viability in [10] is 119%.
Turning to `Cc1ccc([N+](=O)[O-])cc1S(=O)(=O)N(C)N=Cc1cnc2ccc(Br)cn12`, the Potency in test [1] is 0.0296 µM (active); in [2], 0.0332 µM (active); in test [3] it was 0.0264 µM (active); in test [4], 0.0418 µM (active); in [5], 0.0148 µM (active); in test [6], 0.0187 µM (active). Further, the Potency in test [9] was 0.0083 µM (active); in test [10], 0.0526 µM (active).
